Several values for one entry are separate records, joined by “and”; a condition that tells them apart may be missing. Equal entries are not always repeated. The panel holds about 79,000 compounds, 15% with a hit somewhere; the sample as a whole holds those more often. No stated cut-off is given here; in the data, active means growth inhibition above about 70%; inactive means the rest.
How the values were obtained:
[1] = NCI Yeast Anticancer Drug Screen. Data for the rad50 strain (AID 155);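 further: 0% = growth of vehicle-only cultures of the same strain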; conditions: S. cerevisiae rad50 strain growth inhibition; at 50.0 µM; hits give high values
Procedure, shortened: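 Yeast carrying a defined DNA repair defect were exposed to test compounds, and growth was compared with vehicle-treated controls to give percent inhibition.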

[2] = NCI Yeast Anticancer Drug Screen. Data for the mec2-1 strain (AID 157); conditions: S. cerevisiae mec2-1 strain, at 50.0 µM, hits give high values
Procedure, shortened: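 Yeast mec2-1 mutant treated with compound. Readout: growth inhibition vs vehicle controls.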

[3] = NCI Yeast Anticancer Drug Screen. Data for the sgs1 mgt1 strain (AID 161);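 further: 0% = growth of cultures given vehicle only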; conditions: S. cerevisiae sgs1 mgt1 strain, at 50.0 µM, hits give high values
Procedure, shortened: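 Inhibition of yeast growth, normalised to vehicle-treated controls, is reported for a strain bearing genetic alterations in DNA damage repair.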

[4] = NCI Yeast Anticancer Drug Screen. Data for the cln2 rad14 strain (AID 165);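 further: 0% = growth equal to vehicle treated cultures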; conditions: S. cerevisiae cln2 rad14 strain, at 50.0 µM, hits give high values
Procedure, shortened: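 cln2 rad14 yeast strain; compound exposure; growth inhibition read vs vehicle controls.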

[5] = NCI Yeast Anticancer Drug Screen. Data for the bub3 strain (AID 167); conditions: S. cerevisiae bub3 mutant strain, at 50.0 µM, hits give high values
Procedure, shortened: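 Compounds were applied to a genetically altered yeast strain carrying a cell-cycle control defect. Growth inhibition was scored against vehicle-treated controls.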

[6] = NCI Yeast Anticancer Drug Screen. Data for the mlh1 rad18 strain (AID 175); conditions: S. cerevisiae mlh1 rad18 strain growth inhibition; at 50.0 µM; hits give high values
Procedure, shortened: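 Yeast w/ defined DNA-repair lesions; compound exposure; growth vs vehicle controls → % inhibition.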

Measured: growth inhibition

S=P(c1ccccc1)(N1CCOCC1)N1CCOCC1
inactive: [1] 7.8% | [2] -9.85% | [3] 7.65% | [4] -16.4% | [5] 13.4% | [6] -1.9%

O=C([O-])c1ccccc1Nc1ccccn1.O=C([O-])c1ccccc1Nc1ccccn1.[Ni+2]
inactive: [1] -15% | [2] -12.4% | [3] -15.6% | [4] 8.15% | [5] -16.8% | [6] -9.85%

O=C(O)C(C(=O)O)P(=S)(S)c1ccccc1 (centres undefined)
inactive: [1] -2.1% | [2] 8.6% | [3] -2.75% | [4] 1.15% | [5] 35.3% | [6] 14.5%

[CH3][Sb]([CH3])[S]C1OC(CO)C(O)C(O)C1O (centres undefined)
inactive: [1] -10.3% | [2] 0.9% | [3] 29.9% | [4] -15.8% | [5] 25.5% | [6] -17.8%

CC(C)(OOC(C)(C)c1ccccc1)c1ccccc1
inactive: [1] -13.1% | [2] -16% | [3] 4.6% | [4] -40.9% | [5] 6.05% | [6] -8.95%

CC(Cl)C(=O)OC(C)(C)Cl (centres undefined)
inactive: [1] 19.9% | [2] 25.7% | [3] 11.7% | [4] 11.1% | [5] 17% | [6] 3.05%

Cn1nc(-c2ccc(S(=O)(=O)F)cc2)s/c1=N/NC(=O)c1ccccc1
inactive: [1] 4% | [2] 2% | [3] 19.8% | [4] 23.4% | [5] 18.6% | [6] 3.65%

CSC(SC)P(=O)(Oc1ccccc1)Oc1ccccc1
inactive: [1] -10.4% | [2] 2.85% | [3] 1.4% | [4] 4.45% | [5] 8.7% | [6] 10.6%

O=[As](O)(O)c1ccccc1Cl
inactive: [1] 14.1% | [2] -13.4% | [3] -32.1% | [4] 4.55% | [5] 3.2% | [6] 16.6%

O=C(Nc1ccccc1Cl)OCC(Cl)(Cl)Cl
inactive: [1] -15.3% | [2] 2% | [3] 16.1% | [4] -19.9% | [5] 19.8% | [6] -11.2%

COc1ccc2n[se]nc2c1
inactive: [1] 46.4% | [2] 28.1% | [3] 26.9% | [4] 11.6% | [5] 51.6% | [6] 21%

CSC(SC)=C1C(=O)NC(=O)NC1=O
inactive: [1] -11.8% | [2] 1.65% | [3] 1.7% | [4] 10.2% | [5] -10.1% | [6] -16.4%

Nc1ccncc1
inactive: [1] 4.35% | [2] -5.45% | [3] 10% | [4] 10.9% | [5] -2.55% | [6] 4.45%

CCC1CN2CCc3cc(OC)c(OC)cc3C2CC1CC1c2cc(OC)c(OC)cc2CCN1C(=O)C(N)Cc1ccccc1 (centres undefined)
inactive: [1] -8.25% | [2] -0.5% | [3] -2.3% | [4] -3.05% | [5] -5.05% | [6] 8.5%

CN1CC=C(OP(=O)(NCc2ccccc2)N(CCCl)CCCl)CC1 (centres undefined)
inactive: [1] -6.25% | [2] -12.8% | [3] 0.9% | [4] -3.1% | [5] -17.4% | [6] -34%

COc1ccc(Cc2nccc3cc(OC)c(OC)cc23)cc1OC
inactive: [1] -4.15% and -16.3% | [2] -19.4% and -28% | [3] -6.9% and 11.4% | [4] -2.9% and -11.6% | [5] -11.7% and -7.9% | [6] -21.1% and -29.4%

Clc1ccc(C2ON2c2ccccc2)cc1 (centres undefined) (tested in a mixture with another compound)
inactive: [1] 3.1% | [2] 14.6% | [3] 16.2% | [4] 4.45% | [5] -8.4% | [6] 18.2%

CCC(=O)c1ccc(C)cc1
inactive: [1] -11.5% | [2] 1.2% | [3] -10.4% | [4] -16.7% | [5] 4.2% | [6] -3.45%

CCCCC(CC)COP(OCC(CC)CCCC)OCC(CC)CCCC.[Cl][Sn][Cl] (centres undefined)
inactive: [1] -8.1% | [2] 16.1% | [3] 14.9% | [4] -10.4% | [5] -6.2% | [6] 21%

— PubChem BioAssay (NCI)
